Read-out in experiment [1]: Urokinase-type plasminogen activator receptor (uPAR), PLAUR (gene 5329)
Description: BSK_4H_uPAR: BioMAP Diversity Plus: 4H Assay for Urokinase-type plasminogen activator receptor (uPAR) Biomarker Activity (AID 2283030). As to conditions: primary human endothelial cells (HUVEC); actives raise or lower the signal. The method in brief:
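Endpoint derived via bidirectional curve fitting against DMSO baseline; readout was ELISA detection of uPAR on umbilical vein endothelial cells at 24 h post-treatment, with SRB-stained parallel cultures assessing cytotoxicity.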

Read-out in experiment [2]: Vascular endothelial growth factor receptor 2 (Homo sapiens) (UniProt P35968)
Description: BSK_4H_VEGFRII: BioMAP Diversity Plus: 4H Assay for Vascular endothelial growth factor receptor 2 (VEGFR2) Biomarker Activity (AID 2283031).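 As to AC50: cell-surface VEGFR2 protein level quantified by ELISA.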 As to conditions: primary human endothelial cells (HUVEC); actives raise or lower the signal. The method in brief: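 In this multiplexed HUVEC system, biomarker ELISA was performed after 24 h chemical exposure. Parallel SRB staining (TCA fixation, 560 nm) tracked cytotoxicity; DMSO served as baseline.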

Read-out in experiment [3]: Human Leukocyte Antigen - DR isotype (HLADR), HLA-DRA (gene 3122)
Description: BSK_BE3C_HLADR: BioMAP Diversity Plus: BE3C Assay for Human Leukocyte Antigen - DR isotype (HLADR) Biomarker Activity (AID 2283032). As to conditions: primary human bronchial epithelial cells; actives raise or lower the signal. The method in brief: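 ELISA read-out of HLA-DR on human lung bronchial epithelial primary cells, measured 24 h post-dosing. Both increases and decreases were scored relative to DMSO vehicle.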

Read-out in experiment [4]: Vascular cell adhesion molecule 1 (VCAM1), VCAM1 (gene 7412)
Description: BSK_4H_VCAM1: BioMAP Diversity Plus: 4H Assay for Vascular cell adhesion molecule 1 (VCAM1) Biomarker Activity (AID 2283033).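 As to outcome: cell-surface VCAM-1 protein measured by ELISA.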 The settings on record: primary human endothelial cells (HUVEC); actives raise or lower the signal. The essentials: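 ELISA read-out of VCAM-1 on human umbilical vein endothelium 24 hours after chemical dosing; gain or loss of signal was fitted relative to DMSO, with sulforhodamine B staining of parallel cultures flagging overt cytotoxicity.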

Read-out in experiment [5]: Interferon-gamma inducible Protein 10 (IP10), CXCL10 (gene 3627)
Description: BSK_BE3C_IP10: BioMAP Diversity Plus: BE3C Assay for Interferon-gamma inducible Protein 10 (IP10) Biomarker Activity (AID 2283034). The settings on record: primary human bronchial epithelial cells; actives raise or lower the signal. The essentials:
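Chemical is dosed onto human lung bronchial epithelial primary cells, cultures are incubated 24 h, and IP-10 is then quantified by ELISA. Gain or loss of signal is fitted in both directions relative to DMSO.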

Read-out in experiment [6]: Monokine induced gamma interferon (MIG), CXCL9 (gene 4283)
The experiment can be described thus: BSK_BE3C_MIG: BioMAP Diversity Plus: BE3C Assay for Monokine induced gamma interferon (MIG) Biomarker Activity (AID 2283035).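 As to outcome: MIG protein measured by ELISA in BE3C cultures after 24 h of dosing.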 As to conditions: primary human bronchial epithelial cells; actives raise or lower the signal. The method in brief: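 MIG level was determined by ELISA after 24 h chemical treatment of primary human bronchial epithelial cells. Values were fitted bidirectionally with DMSO as the negative control and activity baseline.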

Read-out in experiment [7]: Transforming growth factor beta 1 (TGFb1), TGFB1 (gene 7040)
Description: BSK_BE3C_TGFb1: BioMAP Diversity Plus: BE3C Assay for Transforming growth factor beta 1 (TGFb1) Biomarker Activity (AID 2283036;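 also: TGF-b1 protein level measured by ELISA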). As to conditions: primary human bronchial epithelial cells; actives raise or lower the signal. The method in brief:
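Primary human lung bronchial epithelial cells; compound exposure 24 h; TGF-b1 by ELISA; bidirectional fit, DMSO baseline. Parallel SRB total-protein staining for cytotoxicity.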

Read-out in experiment [8]: Plasminogen activator inhibitor-1 (PAI1), SERPINE1 (gene 5054)
Description: BSK_BE3C_PAI1: BioMAP Diversity Plus: BE3C Assay for Plasminogen activator inhibitor-1 (PAI1) Biomarker Activity (AID 2283037). The settings on record: primary human bronchial epithelial cells; actives raise or lower the signal. The essentials: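 Primary human lung bronchial epithelial cells; chemical dosing; 24 h; PAI-1 measured by ELISA; bidirectional fit referenced to DMSO as negative control.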

Read-out in experiment [9]: urokinase plasminogen activator (uPA), PLAU (gene 5328)
The experiment can be described thus: BSK_BE3C_uPA: BioMAP Diversity Plus: BE3C Assay for urokinase plasminogen activator (uPA) Biomarker Activity (AID 2283038).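 As to outcome: uPA protein level quantified by ELISA in cell cultures; uPA read one day after compound addition.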 The settings on record: primary human bronchial epithelial cells; actives raise or lower the signal. The essentials: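 Using confluent primary human lung bronchial epithelial cultures, we dosed chemicals, waited 24 h, then ran a uPA ELISA, fitting bidirectionally against DMSO.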

Read-out in experiment [10]: Urokinase-type plasminogen activator receptor (uPAR), PLAUR (gene 5329)
Description: BSK_BE3C_uPAR: BioMAP Diversity Plus: BE3C Assay for Urokinase-type plasminogen activator receptor (uPAR) Biomarker Activity (AID 2283039).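 As to outcome: uPAR protein level measured by ELISA on the cells; cells exposed to compound for one day before measurement.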 As to conditions: primary human bronchial epithelial cells; actives raise or lower the signal. The method in brief:
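Human bronchial epithelial primary cells; chemical exposure 24 h; uPAR by ELISA; bidirectional fit vs DMSO control.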

Read-out in experiment [11]: Interleukin-6 (IL6), IL6 (gene 3569)
Description: BSK_CASM3C_IL6: BioMAP Diversity Plus: CASM3C Assay for Interleukin-6 (IL6) Biomarker Activity for (AID 2283040). The settings on record: primary human coronary artery smooth muscle cells; actives raise or lower the signal.

Read-out in experiment [12]: Tissue plasminogen activator (tPA), PLAT (gene 5327)
The experiment can be described thus: BSK_BE3C_tPA: BioMAP Diversity Plus: BE3C Assay for Tissue plasminogen activator (tPA) Biomarker Activity (AID 2283041).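 Also: tPA level quantified by ELISA one day after compound addition.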 As to conditions: primary human bronchial epithelial cells; actives raise or lower the signal. The method in brief:
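Primary human lung bronchial epithelial cultures receive test chemical; after 24 h, tPA is quantified by ELISA, and gain or loss of signal is fitted bidirectionally relative to DMSO baseline.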

Read-out in experiment [13]: Interleukin-8 (IL8), CXCL8 (gene 3576)
The experiment can be described thus: BSK_CASM3C_IL8: BioMAP Diversity Plus: CASM3C Assay for Interleukin-8 (IL8) Biomarker Activity (AID 2283042).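 Also: IL-8 protein level quantified by ELISA.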 The settings on record: primary human coronary artery smooth muscle cells; actives raise or lower the signal.

Read-out in experiment [14]: Human Leukocyte Antigen - DR isotype (HLADR), HLA-DRA (gene 3122)
Description: BSK_CASM3C_HLADR: BioMAP Diversity Plus: CASM3C Assay for Human Leukocyte Antigen - DR isotype (HLADR) Biomarker Activity (AID 2283043).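 Also: cell-surface HLA-DR protein level quantified by ELISA.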 As to conditions: primary human coronary artery smooth muscle cells; actives raise or lower the signal.

Read-out in experiment [15]: Macrophage colony-stimulating factor (MCSF), CSF1 (gene 1435)
The experiment can be described thus: BSK_CASM3C_MCSF: BioMAP Diversity Plus: CASM3C Assay for Macrophage colony-stimulating factor (MCSF) Biomarker Activity (AID 2283044).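 Also: M-CSF protein amount quantified by ELISA after 24 h exposure.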 The settings on record: primary human coronary artery smooth muscle cells; actives raise or lower the signal.

Read-out in experiment [16]: Low-density lipoprotein receptor (LDLR), LDLR (gene 3949)
The experiment can be described thus: BSK_CASM3C_LDLR: BioMAP Diversity Plus: CASM3C Assay for Low-density lipoprotein receptor (LDLR) Biomarker Activity (AID 2283045).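 Also: LDLR protein level on the cell surface quantified by ELISA.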 As to conditions: primary human coronary artery smooth muscle cells; actives raise or lower the signal.

Read-out in experiment [17]: Monocyte Chemoattractant Protein-1 (MCP1), CCL2 (gene 6347)
The experiment can be described thus: BSK_CASM3C_MCP1: BioMAP Diversity Plus: CASM3C Assay for Monocyte Chemoattractant Protein-1 (MCP1) Biomarker Activity (AID 2283046).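 Also: MCP-1 level quantified by ELISA 24 h after dosing.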 The settings on record: primary human coronary artery smooth muscle cells; actives raise or lower the signal.

Experiment [18] can be described thus: BSK_CASM3C_Proliferation: Cell Proliferation Assessment in the BioMAP Diversity Plus: CASM3C Assay (AID 2283047).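 Also: sulforhodamine B total protein stain as relative cell number at 560 nm; sub-confluent cells exposed 48 h before staining; fitted both ways against DMSO so gain or loss of cell number.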 The settings on record: primary human coronary artery smooth muscle cells.
Read-out in experiment [19]: Monokine induced gamma interferon (MIG), CXCL9 (gene 4283)
The experiment can be described thus: BSK_CASM3C_MIG: BioMAP Diversity Plus: CASM3C Assay for Monokine induced gamma interferon (MIG) Biomarker Activity (AID 2283048).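 Also: MIG protein level measured by ELISA.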 As to conditions: primary human coronary artery smooth muscle cells; actives raise or lower the signal.

Read-out in experiment [20]: serum amyloid A (SAA), SAA1 (gene 6288)
Description: BSK_CASM3C_SAA: BioMAP Diversity Plus: CASM3C Assay for serum amyloid A (SAA) Biomarker Activity (AID 2283049).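 Also: SAA protein level quantified by ELISA.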 The settings on record: primary human coronary artery smooth muscle cells; actives raise or lower the signal.

Active and inactive are the calls of the source. The calls were made as follows: active = hit-call score of the fitted dose curve at least 0.9, where 1 is the maximum; inactive = score below 0.9.

Turning to `CC(C)(C)OOC(C)(C)C`, the outcome in experiment [1], in experiment [2], in experiment [3], in experiment [4], in experiment [5] and in [6] was inactive. Also, the result in [7], in [8], in [9], in [10], in experiment [11] and in experiment [12] was inactive. Further, the result in experiment [13], in [14], in experiment [15], in [16], in experiment [17] and in experiment [18] was inactive. Also, the outcome in experiment [19] and in experiment [20] was inactive.

In the case of `c1nc[nH]n1`, the outcome in experiment [1], in experiment [2], in [3], in [4], in experiment [5] and in [6] was inactive. Moreover, the outcome in [7], in experiment [8], in experiment [9], in [10], in experiment [11] and in [12] was inactive. Besides, the outcome in experiment [13], in experiment [14], in experiment [15], in experiment [16], in [17] and in experiment [18] was inactive. The result in [19] and in [20] was inactive.

Consider `CSC(C)(C)C=NO`, for which the outcome in [1], in [2], in experiment [3], in experiment [4], in experiment [5] and in experiment [6] was inactive. The outcome in [7], in experiment [8], in [9], in [10], in experiment [11] and in experiment [12] was inactive. Besides, the result in experiment [13], in [14], in [15], in [16], in [17] and in [18] was inactive. Besides, the result in experiment [19] and in experiment [20] was inactive.

As for `c1ccc2c(c1)sc1ccccc12`, the result in [1], in experiment [2], in experiment [3], in experiment [4], in [5] and in [6] was inactive. Besides, the outcome in experiment [7], in experiment [8], in [9], in [10], in experiment [11] and in [12] was inactive. Also, the result in experiment [13], in experiment [14], in experiment [15], in [16], in [17] and in experiment [18] was inactive. Also, the result in experiment [19] and in [20] was inactive.

With `COP(=O)(O)OC`, the result in experiment [1], in [2], in [3], in experiment [4], in [5] and in [6] was inactive. The outcome in experiment [7], in experiment [8], in experiment [9], in [10], in experiment [11] and in [12] was inactive. For the same molecule, the outcome in experiment [13], in [14], in experiment [15], in experiment [16], in [17] and in experiment [18] was inactive. Also, the outcome in experiment [19] and in experiment [20] was inactive.

On to `CCOP(=S)(NC(C)C)Oc1ccccc1C(=O)OC(C)C` (stereo not given), for which the result in experiment [1], in [2], in [3], in [4], in experiment [5] and in [6] was inactive. Moreover, the result in experiment [7], in experiment [8], in experiment [9], in [10], in experiment [11] and in [12] was inactive. Further, the result in [13], in [14], in experiment [15], in experiment [16], in experiment [17] and in experiment [18] was inactive. The outcome in experiment [19] and in experiment [20] was inactive.

For the molecule `ClC(Cl)=C(c1ccc(Cl)cc1)c1ccccc1Cl`, the AC50 in [1] is 11.7 µM (active); in experiment [2] it was 5.35 µM (active); in experiment [3] it was 20 µM (active); in [4] it was 11.8 µM (active); in experiment [5], 10.7 µM (active); in experiment [6], 26.4 µM (active). For the same molecule, the half-maximal activity concentration (AC50) was 10.3 µM (active) in [8]; 20 µM (active) in experiment [9]; 8.34 µM (active) in experiment [10]; 26.1 µM (active) in experiment [14]; 16.7 µM (active) in [15]; 23.5 µM (active) in [16]. The values for the concentration at half-maximal activity (AC50) in experiment [17] and in experiment [18] were 20 µM (active) and 30 µM (active), respectively. Further, the outcome in [7], in experiment [11], in experiment [12], in experiment [13], in experiment [19] and in experiment [20] was inactive.

What is called AC50 is the midpoint of the concentration-response curve, whichever way the signal moves.

The values are drawn from PubChem BioAssay (EPA / NIEHS).
